Out of some 1,000 compounds screened, about 230 (23%) were called active. Inconclusive results (about 1%) are left out. The rule behind the calls is not given here. This is one part of the list. A call without a number means that no potency is given here. Potency and affinity values are given separately.
Biological target: Long-chain-fatty-acid--AMP ligase FadD28 (Mycobacterium tuberculosis (strain ATCC 25618 / H37Rv)) (UniProt P9WQ59)
Test: inhibitors of FadD28 bisubstrate probe binding, dose response, biochemical, fluorescence polarization, cherry-pick (AID 624273)
Conditions: series mostly up to 50 µM

Long-chain-fatty-acid--AMP ligase FadD28 (Mycobacterium tuberculosis (strain ATCC 25618 / H37Rv)), sequence (P9WQ59 whole entry, looked up): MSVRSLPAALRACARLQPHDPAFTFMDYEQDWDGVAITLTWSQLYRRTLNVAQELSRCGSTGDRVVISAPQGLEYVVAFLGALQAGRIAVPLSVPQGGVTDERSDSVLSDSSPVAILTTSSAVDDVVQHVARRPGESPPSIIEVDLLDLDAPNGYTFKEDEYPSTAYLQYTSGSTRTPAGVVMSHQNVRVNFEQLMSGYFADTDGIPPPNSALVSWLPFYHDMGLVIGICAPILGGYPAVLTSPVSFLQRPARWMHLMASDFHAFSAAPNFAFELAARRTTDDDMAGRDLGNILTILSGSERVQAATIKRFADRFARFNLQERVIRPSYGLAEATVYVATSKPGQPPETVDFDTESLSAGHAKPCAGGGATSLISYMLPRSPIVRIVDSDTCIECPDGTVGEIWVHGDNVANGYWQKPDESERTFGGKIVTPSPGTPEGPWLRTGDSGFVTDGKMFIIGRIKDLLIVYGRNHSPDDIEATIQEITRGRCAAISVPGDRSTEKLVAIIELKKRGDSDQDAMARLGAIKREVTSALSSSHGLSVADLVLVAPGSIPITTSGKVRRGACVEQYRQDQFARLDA

| SMILES | outcome |
| --- | --- |
| O=C(/C=C/c1ccco1)Nc1sc2c(c1C(=O)O)CCC2 | inactive |
| CC(=O)Nc1ccc(NC(=O)CSc2nc3nc(C)cc(C)c3c(=O)[nH]2)cc1 | inactive |
| COc1ccc(-n2nnnc2SCC(=O)c2ccc(O)c(O)c2)cc1 | inactive |
| CCC(=O)Nc1cccc(-n2nnnc2SCC(=O)c2ccc(C)c(C)c2)c1 | inactive |
| CCOc1ccccc1NC(=O)CN(C)S(=O)(=O)c1cnc[nH]1 | inactive |
| Cc1cc(SCNC(=O)c2ccccc2)nc(C(C)C)n1 | inactive |
| COc1ccc(C(C(=O)NC2CCCCC2)N(C(=O)c2sc(C)nc2C)c2ccc(OC)cc2)cc1 (stereo not given) | inactive |
| Cc1c(Cc2ccc3c(c2)OCO3)sc(NC(=O)c2ccc3ccccc3c2)c1C(N)=O | inactive |
| CCOC(=O)CNC(=O)Cn1cnc2c(cnn2-c2ccc(C)cc2)c1=O | inactive |
| O=c1c2ccccc2c(-c2ccc(O)cc2)nn1-c1cccc(C(F)(F)F)c1 | inactive |
| CC(C)CN(C(=O)c1ccc(-n2cncn2)c([N+](=O)[O-])c1)C1CCS(=O)(=O)C1 (stereo not given) | inactive |
| C/C(Cl)=C\Cn1c(O)c(N=O)c2ccccc21 | inactive |
| CC(=O)N1CC2(C)CN(C(C)=O)CC(C)(C1)C2=O | inactive |
| O=C1ON=C(c2cccc([N+](=O)[O-])c2)/C1=C/c1ccc(O)cc1 | inactive |
| O=C(O)CC1S/C(=N/N=C/c2ccc(-c3ccc(Cl)c([N+](=O)[O-])c3)o2)NC1=O (stereo not given) | inactive |
| Cc1ccc(-n2cccc2/C=C2/NC(=O)N(CC(=O)Nc3cccc(C)c3)C2=O)cc1 | inactive |
| COCCNC(=O)C1CCC(CNS(=O)(=O)c2ccc3c(c2)CC(C)N3C(=O)C2CC2)CC1 (stereo not given) | inactive |
| COc1ccc(N/C=C(\C2OC(=O)c3ccccc32)[N+](=O)[O-])cc1 (stereo not given) | inactive |
| CCOc1cc(C2C(C(=O)OC(C)C)=C(C)N=C3SCCC(=O)N32)ccc1OC(C)=O (stereo not given) | inactive |
| c1ccc2c(C[C@@H]3CNCCN3CC3CCCCC3)cccc2c1 | inactive |
| COC(=O)CSc1nc2ccccc2nc1SCC(=O)OC | inactive |
| O=[N+]([O-])c1ccc(OCCn2cncn2)cc1 | inactive |

| SMILES | outcome |
| --- | --- |
| COC(=O)c1ccc(Cl)c(NS(=O)(=O)c2ccc3c(c2)OCCO3)c1 | inactive |
| Cc1cc(C)n(CCN(C)C(=O)CCc2nnc(-c3ccc4c(c3)OCO4)o2)n1 | inactive |
| CN(C)C=NCCn1c(N2CCOCC2)nc2c1c(=O)n(C)c(=O)n2C | inactive |
| O=C(O)CN1CCN(Cc2ccccc2F)C1=O | inactive |
| C=CCn1c(SCC(N)=O)nnc1-c1cnccn1 | inactive |
| CCOC(=O)c1nc(NCc2cccnc2)c2ccccc2n1 | inactive |
| Cc1ccc(S(=O)(=O)N(CC(=O)Nc2cc(C)ccc2C)C(=O)N2CCN(C)CC2)cc1 | inactive |
| CN(CC(=O)Nc1ccc(Cl)c(C(F)(F)F)c1)C(=O)c1cccnc1Sc1ccccc1 | inactive |
| O=C(O)c1c(C(=O)O)c(-c2ccc(Br)cc2)n2c1CSC2 | inactive |
| CCCC1SCC(C)(C)NC1=O (stereo not given) | inactive |
| Cc1cc(S(=O)(=O)Nc2c(NC3CCCCC3)c3ccccc3oc2=O)ccc1F | inactive |
| CCCCC(=O)OCC(=O)C1(O)Cc2c(O)c3c(c(O)c2C(OC2CC(NC(=O)C(F)(F)F)C(O)C(C)O2)C1)C(=O)c1c(OC)cccc1C3=O (stereo not given) | inactive |
| CN(Cc1cn(-c2ccccc2)nc1-c1ccc(F)cc1)C(=O)CCC(=O)O | inactive |
| CCC(C)/C=C(C)/C=C/C1=CC2=C(Cl)C(=O)C(C)(OC(C)=O)C(=O)C2=CO1 (stereo not given) | inactive |
| N#Cc1c(NC(=O)c2cccc(S(=O)(=O)Nc3ccc(C(=O)O)cc3)c2)sc2c1CCCC2 | inactive |
| CCC1CCc2c(sc(NC(=O)CSc3nc(-c4ccco4)cc(C(F)(F)F)n3)c2C#N)C1 (stereo not given) | inactive |
| COC1(OC)N=C(N)C2(C#N)C(c3ccc(F)cc3)C12C#N (stereo not given) | inactive |
| CCCN(CC(=O)Nc1ccccc1C)C(=O)CCl | inactive |
| O=C(CCc1nc2ccccc2c(=O)[nH]1)NCc1ccco1 | inactive |
| Nc1ccc(Cc2ccc(N)c(C(=O)O)c2)cc1C(=O)O | inactive |
| O=C(O)Cc1csc(-c2ccccc2)n1 | inactive |
| CCN(CC)c1nc2n(c(=O)n1)CCO2 | inactive |

| SMILES | outcome |
| --- | --- |
| CC(C)(C)c1ccc(Cn2nnc3c(=O)[nH]c(C4CCCN(C(=O)c5ccco5)C4)nc32)cc1 (stereo not given) | inactive |
| O=[N+]([O-])c1cc(Cl)ccc1Nc1ccccc1 | inactive |
| Cn1nc([N+](=O)[O-])c(C(C#N)c2nc3ccccc3n2C)c(Cl)c1=O (stereo not given) | inactive |
| CCOC(OCC)c1nc(N)[nH]c(=O)c1CCCCc1ccccc1 | inactive |
| Cn1c(=O)c2c(ncn2CC(=O)N/N=C/c2ccc(Br)s2)n(C)c1=O | inactive |
| COc1ccc(NC(=O)Nc2c(O)ccc3ccccc23)cc1 | inactive |
| CCN(CC)S(=O)(=O)c1ccc(NC(=O)COC(=O)c2cc(S(=O)(=O)Nc3ccc(OC)cc3)ccc2O)cc1 | inactive |
| Cc1[nH]n(-c2ccccc2)c(=O)c1N=Nc1c(Cl)cccc1Cl | inactive |
| Cc1ccc(-n2cc(CNC(C)Cn3cncn3)c(-c3ccc(F)cc3)n2)cc1 (stereo not given) | inactive |
| Cc1cccc(CN2C(=O)N/C(=C/c3cc(C)n(-c4cc(C)ccn4)c3C)C2=O)c1 | inactive |
| O=C(O)CCC(=O)NC1CCCCC1 | inactive |
| COc1ccc(NC(=O)CSc2n[nH]c(-c3ccco3)n2)cc1 | inactive |
| O=C1C(=O)c2cccnc2-c2ncccc21 | inactive |
| CC(=O)C1C(c2cccc([N+](=O)[O-])c2)C2C(C)=NN=C2CC1(C)O (stereo not given) | inactive |
| COc1ccc(N2CCN(S(=O)(=O)c3ccc(-c4cc(C)no4)s3)CC2)cc1 | inactive |
| COc1ccc(/C=N/N(Cc2ccccc2)c2ccccc2)cc1O | inactive |
| Cc1ccc(S(=O)(=O)N2CCC(C(=O)NCCCN3CCOCC3)CC2)cc1C | inactive |
| COc1cc(/C=C2\SC(=S)N(NC(=O)c3ccc(O)cc3)C2=O)ccc1O | inactive |
| C=CCn1c(-c2cccn(Cc3ccc(Cl)cc3)c2=O)n[nH]c1=S | inactive |
| O=C(O)c1ccc(N2CC3CC(C2)c2cccc(=O)n2C3)c(NS(=O)(=O)c2cccc(C(F)(F)F)c2)c1 (stereo not given) | inactive |
| CN(C(=O)c1ccc(NC(=O)Cc2cccc(NC(=O)C3CCCN(C(=O)c4ccccc4)C3)c2)cc1)C1CC1 (stereo not given) | inactive |

From PubChem BioAssay AID624273 (Broad Institute, 2012)
